# Reference: PubChem BioAssay (NCI)
# About 83,000 compounds went through this panel and 20% of them were active in at least one assay; those are over-represented in the sample as a whole.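 In brief: 96-well plates, 48 h treatment, single concentration, percent growth endpoint.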 Unmarked numbers belong to inactive results. The source made the active and inactive calls. The calls were made as follows: active = growth percent below 10; inactive = the rest.
# System: MDA-MB-468 breast
# Experiment: NCI-60 one-dose screen, 48 h (100 = growth as untreated, 0 = no growth, -100 = all killed)
# Settings: 10 µM unless noted
row,Compound,growth
1,COc1ccc(/C=C/C(=O)/C=C/c2cc3ccccc3[nH]c2=O)cc1,43.9%
2,CCOC(=O)c1cc2c(n1Cc1cc(OC)cc(OC)c1)-c1oncc1CC2,-14.1% (active)
3,O=C(Nc1nc(-c2ccc(Br)cc2)cs1)c1cc(-c2ccc(Br)cc2)nc2ccc(Cl)cc12,102%
4,Cc1ccc(Cc2c(C=O)nc(N)[nH]c2=O)c2ccccc12,106%
5,CN1CCC[C@]2(C)[C@H]3CC[C@@H]4[C@@H]5[C@H]6OC[C@@]5(CCC6(C)C)CC[C@@]4(C)[C@]3(C)CC[C@H]2C1(C)C,82%
6,O=C(/C=C/c1cccc(O)c1)c1cccc(-n2cc(-c3ccccc3)[nH]c2=O)c1,73.4%
7,N#C/C(=C\c1ccc(-c2ccccc2)o1)c1nc(-c2ccco2)cs1,-32.4% (active)
8,O=C(/C=C(/C=C/c1coc2ccccc12)OB(F)F)/C=C/c1coc2ccccc12,112%
9,CN(C)Cc1ccc(NC(=O)c2cncc(C#Cc3cnc(N)c4ncccc34)c2)cc1F,72.3%
10,Cc1scc2c1N(C(=O)CN1CCN(C)CC1)c1ccccc1NC2=O,101%
11,CC1=C/C(O)CC(=O)Cc2nc(co2)C(=O)N2CCC=C2C(=O)OC(C(C)C)C(C)/C=C\C(=O)NC/C=C\1 (stereo not drawn),54.5%
12,C=C1C(=O)O[C@@H]2C[C@@H](C)/C=C\C(=O)[C@](C)(OC(C)=O)C[C@H](OC(=O)/C(C)=C\C)[C@@H]12,-59.1% (active)
13,Cc1cc2c(-c3nc4ccccn4c3Nc3cccc4ccccc34)c(O)c(O)cc2c(O)c1-c1c(C)cc2c(-c3nc4ccccn4c3Nc3cccc4ccccc34)c(O)c(O)cc2c1O,17.4%
